Compound activity deposited in PubChem by National Center for Advancing Translational Sciences (NCATS).
Shown are actives, neighbours in structure and some others; about 10% of the full set was active somewhere.
KB-3-1 tox: qHTS assay for MDR1-selective chemotherapeutics: Primary screen using the parental adenocarcinoma cell KB-3-1. KB-3-1 viability, CellTiter-Glo ATP luminescence, 72 h. Potency, µM (highest dose often 46.1 µM), most hits filed as cytotoxic. 1.4% of 400,000 active; further: nearly all actives have a fitted effect of over 60% in size
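Cytotoxicity in the drug-sensitive parental line KB-3-1 was scored as loss of CellTiter-Glo luminescence following 72 h incubation with compound. Values come from curve fitting of normalized concentration-response data.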
MCF10A rerep: A quantitative high throughput screen for small molecules that induce DNA re-replication in MCF 10a normal breast cells. MCF 10A DNA re-replication, Hoechst nuclear intensity, 48 h. Potency, µM (doses to about 46.1 µM), hits mostly activators. 2.9% of 350,000 active. AID 624296, 2012; further: nearly all actives have a fitted effect of over 50% in size
KB-V1 MDR tox: qHTS assay for MDR1-selective chemotherapeutics: Primary screen using the drug-selected MDR subline cells KB-V1. KB-V1 MDR cells viability, CellTiter-Glo, 72 h. Potency, µM (top dose mostly 46.1 µM), usual class: cytotoxic. 3.4% of 400,000 active. AID 1347076, 2019; further: nearly all actives have a fitted effect of over 60% in size
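Following 72 h at 37 degrees C with compound, KB-V1 cell viability was read by CellTiter-Glo luminescence, medium being phenol-red-free DMEM plus 10% FBS; concentration-response parameters came from normalized, curve-fitted qHTS data.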
SW480 rerep: A quantitative high throughput screen for small molecules that induce DNA re-replication in SW480 colon adenocarcinoma cells. Potency, µM (doses to about 46.1 µM), hits mostly activators. 1.8% of 340,000 active. SW480 DNA re-replication, Hoechst DNA content imaging, 48 h. AID 624297, 2012; further: nearly all actives have a fitted effect of over 55% in size
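250 cells/well; 23 nL cpd via pin tool; 48 hr, 37 C, 5% CO2; Hoechst 40 min; imager read of total nuclear intensity, ex 405/em 500-530 nm.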
RORg inh: qHTS for inhibitors of ROR gamma transcriptional activity | Drosophila S2 Gal4-RORgamma UAS-luciferase reporter, 20 h | Potency, µM (series often up to 53.6 µM), usual class: inhibitors | 5.4% of 310,000 active | AID 2551, 2010 | Nuclear receptor ROR-gamma (Mus musculus), P51450; further: nearly all actives have a fitted effect of over 60% in size
Target sequence (P51450 whole entry, looked up, the tested form may be a part): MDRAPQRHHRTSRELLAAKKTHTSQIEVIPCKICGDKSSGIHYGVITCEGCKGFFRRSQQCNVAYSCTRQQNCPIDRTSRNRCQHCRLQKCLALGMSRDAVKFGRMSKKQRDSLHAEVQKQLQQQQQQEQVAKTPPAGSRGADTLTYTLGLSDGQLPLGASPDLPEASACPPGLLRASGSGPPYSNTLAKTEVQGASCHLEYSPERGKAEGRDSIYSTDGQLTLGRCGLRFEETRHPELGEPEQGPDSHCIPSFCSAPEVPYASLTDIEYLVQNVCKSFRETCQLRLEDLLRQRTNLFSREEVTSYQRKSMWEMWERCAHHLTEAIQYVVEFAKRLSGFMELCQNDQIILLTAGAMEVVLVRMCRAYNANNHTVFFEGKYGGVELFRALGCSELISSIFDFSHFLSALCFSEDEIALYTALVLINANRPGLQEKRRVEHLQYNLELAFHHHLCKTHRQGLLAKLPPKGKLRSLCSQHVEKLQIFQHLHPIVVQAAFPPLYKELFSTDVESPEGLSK
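Drosophila Schneider cells stably carrying a metallothionein-driven Gal4 DBD–ROR gamma fusion and a UAS-Photinus luciferase reporter were exposed to compound for 1 hr, then induced with copper sulfate (700 uM final) for 20 hr at ambient temperature before luminescence reading.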
VP16 counter: VP16 counterscreen qHTS for inhibitors of ROR gamma transcriptional activity; Drosophila S2 Gal4-VP16 UAS-luciferase, luminescence, 20 h; Potency, µM (top dose mostly 53.6 µM), actives largely listed as inhibitors; AID 2546, 2010; 3.5% of 310,000 active;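 further: Gal4-VP16 expression switched on by copper sulfate through the metallothionein promoter; nearly all actives have a fitted effect of over 50% in size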
Hits are given with their value; n = inactive; u = inconclusive; x = no result shown; ! = a repeat was not active. The call rests on the fitted dose curve; in most records, active means well fitted curve in the direction sought with a large enough effect; inconclusive means small, poorly fitted or top-dose-only effect, or another doubt; inactive means no such curve, though single readings can be large; an effect the other way counts as inactive or inconclusive.

SMILES	KB-3-1 tox	MCF10A rerep	KB-V1 MDR tox	SW480 rerep	RORg inh	VP16 counter
O=C(Nc1ccccc1)c1cccn(Cc2ccccc2)c1=O	u	n	u	n	n	n
O=[N+]([O-])/C=C/c1c(OCc2ccccc2)ccc2ccccc12	x	x	x	x	5.6µM	4.5µM
O=C=NCCCCN=C=O	x	x	x	x	n	n
c1cc2n(c1)-c1c(ccc3c1OCO3)CNC2c1ccc2c(c1)OCO2 (stereo not drawn)	u	n	18µM	n	u	n
C[C@H]1O[C@@H](O[C@H]2[C@@H](O)C[C@@H](O[C@H]3[C@@H](O)C[C@H](O[C@H]4CC[C@@]5(C)[C@H](CC[C@@H]6[C@@H]5CC[C@]5(C)[C@@H](C7=CC(=O)OC7)CC[C@]65O)C4)O[C@@H]3C)O[C@@H]2C)C[C@H](O)[C@@H]1O	0.0103µM	x	u	x	x	x
COc1cc(C2c3cc4c(cc3CC3COC(=O)C32)OCO4)cc(OC)c1OC (stereo not drawn)	0.92µM	6.5µM	0.58µM	u	x	x
COc1ccc(/C=C2\C(=O)NC(=S)N(C)C2=O)cc1C	n	n	n	n	n	n
CC(=O)OC(C)(C)/C=C/C(=O)[C@](C)(O)C1[C@H](O)C[C@@]2(C)C3CC=C4C(C[C@H](O)C(=O)C4(C)C)[C@]3(C)C(=O)C[C@]12C (stereo partly drawn)	0.037µM	u	0.92µM	u	x	x
Clc1ccc(C(c2ccc(Cl)cc2)C(Cl)Cl)cc1	x	x	x	x	n	n
O=[N+]([O-])c1cccc(CN2CCN(Cc3ccc(Cl)cc3)CC2)c1	n	n	u	n	n	n
CCCNC1=C(C)C(=O)C2=C(C1=O)C(COC(N)=O)[C@]1(OC)C3NC3CN21 (stereo partly drawn)	18µM	n	n	n	n	n
N[C@@H](Cc1cc(Br)c(O)c(Br)c1)C(=O)O	x	18µM	x	n	n	n
